Our source for the max response values is PubChem BioAssay AID2314 (National Center for Advancing Translational Sciences (NCATS), 2010).

Molecules are shown by their SMILES. About 37,000 (12%) of roughly 300,000 compounds were called active. No stated cut-off is given here; in the data, active means max response mostly above about 13% (no sharp cut-off); inactive means mostly below about 14%. The list comes from a sample in which actives are over-represented; it also holds similar structures and randomly drawn compounds.

The test in a line: Cycloheximide Counterscreen for Small Molecule Inhibitors of Shiga Toxin. Further: read at 38.3 µM for the half of the compounds with a filed dose; 0% is about no effect. The following applies: cell reporter, cycloheximide protein synthesis inhibition counterscreen; active compounds read high. Background: The purpose of a counterscreen is to sort out artefacts and off-target activity.
On to `Cc1ccc(N=C2NC(=O)c3cccc([N+](=O)[O-])c32)cc1`, for which the max response was 37.1% (active). In the case of `CCC/C=C(\CCC)C(NC(=O)Cc1ccccc1)c1ccc(C(=O)OC)cc1` (stereo unspecified), the max response is -2.68% (inactive). Then `CCOc1ccc(S(=O)(=O)N2CCC(c3ccccc3)CC2)cc1C(=O)O`, with -3.04% (inactive); and `CCOc1ccccc1C1CC(c2cccc(NS(C)(=O)=O)c2)=NN1C(=O)c1ccccc1` (stereo unspecified), with -1.46% (inactive); and `O=C(NCCCN1CCOCC1)c1ccc(N2CCCC2)c([N+](=O)[O-])c1`, with 1.3% (inactive). Consider `COc1cc(C2/C(=C(\O)c3ccc4c(c3)CC(C)O4)C(=O)C(=O)N2c2nnc(C)s2)cc(OC)c1OC` (stereo unspecified), for which the max response was -1.71% (inactive). The same measure for `CCCNC(=O)N1CCC(c2ccc3c(c2)OCO3)CC1`: -1.8% (inactive); for `O=C(Nc1c2c(nn1-c1cccc(Cl)c1)CS(=O)(=O)C2)c1cccs1`: -4.62% (inactive). The same measure for `COc1ccc(C(C)NC(=S)NC2CCCCC2)cc1OC` (stereo unspecified): -2.46% (inactive). Then `Cc1cc(NC(=O)[C@H](C)NC(=O)c2ccco2)ccc1Br`, with -2.49% (inactive); and `Cc1ccc(C)c(NS(=O)(=O)c2cc(Br)cnc2N)c1`, with -1.97% (inactive); and `CN(C(=O)CN1C(=O)S/C(=C\c2ccccc2F)C1=O)C1CCS(=O)(=O)C1` (stereo unspecified), with 0.582% (inactive).

For `Cc1cc(N(C)C)nc(Cl)n1`, the max response is -9.03% (inactive). `O=C(Nc1ccc([N+](=O)[O-])cc1)C1CC12CCC2` (stereo unspecified): the max response is 21.8% (active). As to `CC(/C=C/c1ccccc1)=N\NC(=O)C1CC1(C)c1ccccc1` (stereo unspecified), the max response was -2.65% (inactive).

Regarding `O=C1N=C(N2CCCC2)S/C1=C\c1cccc(Br)c1`, the max response is 20.2% (active). On to `COC(=O)CCc1ccccc1S(=O)(=O)N(CCC(=O)OC)Cc1ccccc1`, for which the max response is -11% (inactive). The same measure for `O=C(Cn1cnc2c(cnn2-c2ccc(F)cc2)c1=O)NCCc1ccccc1`: -1.32% (inactive); for `CCNC(=S)N(CCN(CC)CC)Cc1cc2cc3c(cc2[nH]c1=O)OCO3`: -2.69% (inactive); for `Cc1ccccc1OCC(=O)NNC(=O)c1cc(S(=O)(=O)N(C)C)ccc1N1CCCC1`: -2.55% (inactive). For `CCc1ccc(/C=C2\SC(N3CCOCC3)=NC2=O)cc1`, the max response is 17.2% (inactive). Turning to `O=C(Nn1cnnc1)c1ccc([N+](=O)[O-])cc1`, the max response is -3.89% (inactive). With `COc1ccc(COCCN2CCN(S(=O)(=O)c3ccccc3)CCC2=O)cc1`, the max response was -3.54% (inactive). Consider `Cc1ccc(-c2c(C)n([O-])c3c([n+]2=O)CCC3)cc1`, for which the max response is 2.58% (inactive). As for `O=C(NNS(=O)(=O)c1ccc([N+](=O)[O-])cc1)C1CCCCC1`, the max response is 10.1% (inactive).

Regarding `O=P(O)(CN1CCCCCC1)C1Cc2ccccc2C1`, the max response was -0.763% (inactive). Turning to `C=CCn1c(SCn2nnc3ccccc3c2=O)nnc1-c1ccc(Cl)cc1`, the max response was 8.6% (inactive). As for `CC1=C(C)CC(C(=O)NNC(=O)c2ccccc2O)C(C(=O)O)C1` (stereo unspecified), the max response was 15.2% (active).

On to `CCc1nnc(NC(=O)Cc2cccs2)s1`, for which the max response was 1.7% (inactive).

With `CCOC(=O)c1ccc(NC2Nc3cc(C)nn3S2)cc1` (stereo unspecified), the max response is 5.82% (inactive). Then `O=C(COC(=O)c1ccc(O)cc1)Nc1nccs1`, with 9.78% (active); and `COc1ccc(/C=C2\SC(=S)N(CC(=O)NNC(=O)c3ccncc3)C2=O)cc1`, with 5.86% (inactive); and `CCCn1c(C)cc(/C=C(\C#N)C(=O)OCC(=O)Nc2cc(OC)c(OC)c(OC)c2)c1C`, with 31.9% (active). Take `COC(=O)c1ccc(CN2C(=O)NC(c3ccccc3)(c3ccccc3)C2=O)o1`: the max response is -8.22% (inactive).

As for `COc1ccc(CNC(=O)C(C)n2nc(C)c3c(C)n(-c4ccccc4)nc3c2=O)c(OC)c1` (stereo unspecified), the max response is -7.8% (inactive). Take `O=C(Nc1ccccc1N1CCOCC1)c1csc2c1CCCC2`: the max response is 8.7% (inactive).

Regarding `COc1ccc(/C=N/NC(=O)c2ccc3c(c2)OCCO3)c(OC)c1`, the max response was 56% (active). Then `O=C(OCc1nc2ccccc2[nH]1)C1CCCCC1`, with 16.3% (active); and `Cc1ccc(NS(=O)(=O)c2cc3c(cc2C)NC(=O)CO3)cc1`, with -3.17% (inactive); and `O=C(NCc1cccs1)c1ccc2c(c1)ncn2C1CCCC1`, with 31.8% (active). With `CCc1c(C)sc(NC(=O)c2cccs2)c1C(N)=O`, the max response is 63.8% (active). As for `COC(=O)Cc1ccc(Oc2ncc(C(F)(F)F)cc2Cl)cc1`, the max response is 10.3% (inactive). Consider `O=C(O)c1ccc(/C=N/NC(=O)c2ccc(Br)cc2)cc1`, for which the max response is -2.33% (inactive). On to `CN(C)S(=O)(=O)c1cccc(NC(=O)COC(=O)C2(c3ccccc3F)CCCC2)c1`, for which the max response is -2.67% (inactive). As to `CCC(=O)c1ccc(N2CCN(C(=O)c3cc([N+](=O)[O-])ccc3F)CC2)c(F)c1`, the max response is -0.539% (inactive). On to `CSc1nnc(CNC(=O)c2ccccc2)n1-c1ccc(F)cc1`, for which the max response was -2.44% (inactive). With `O=[N+]([O-])c1cc([N+](=O)[O-])c(Oc2cc(F)cc(F)c2F)cc1NN1CCCCC1`, the max response was 0.495% (inactive).

Turning to `O=C1c2ccccc2C(=O)N1CCOc1ccc(F)cc1`, the max response was 34.9% (active). For the compound `COCc1c(C(=O)N/N=C(\C)c2ccncc2)nnn1-c1nonc1N`, the max response is -0.414% (inactive). Consider `Fc1ccc2[nH]c3c(N4CCSCC4)ncnc3c2c1`, for which the max response is 5.04% (inactive). With `Cn1c(C(=O)OC(C(=O)NC2CCCCC2)c2ccccn2)cc2sccc21` (stereo unspecified), the max response was -2.24% (inactive). Then `Cc1ccc(CNC(=O)C(=O)c2cn(CC(=O)N3CCOCC3)c3ccccc23)cc1`, with 17.6% (active); and `CCn1c(C)c(C)c2cc(C(=O)N3CCN(c4cccc(C)c4C)CC3)ccc21`, with -3.95% (inactive). Regarding `COc1ccc(CN(C(=O)c2cccs2)c2nccs2)cc1OC`, the max response is -2.68% (inactive). The same measure for `CCOc1ccccc1-c1cc(C(=O)N2CCOCC2)c2ccccc2n1`: -3.29% (inactive). For the compound `Nn1c(SCc2ccccc2)nnc1C1CCCCC1`, the max response is 38.2% (active).

In the case of `COc1ccc2c(c1OC)C(=O)OC2c1c(O)nc(SC)n(-c2ccccc2)c1=O` (stereo unspecified), the max response is -1.46% (inactive). Turning to `C=CCSc1nc2c(c(=O)[nH]c(=O)n2C)n1Cc1ccccc1`, the max response was -3.59% (inactive). For `Cc1ccc(F)cc1NC(=O)N1CCCN(c2ccc(C(F)(F)F)cn2)CC1`, the max response is -0.488% (inactive).

On to `O=C(c1cccc(Cl)c1)N1CCN(Cc2ccccc2)CC1`, for which the max response was 1.6% (inactive).

Turning to `COc1ccc2c(c1)C(c1cccs1)=NNC(c1cccnc1)=N2`, the max response is 18.1% (inactive). The same measure for `CN(C(=O)c1cccc([N+](=O)[O-])c1)c1ccccc1C(=O)NCc1ccccc1`: -2.25% (inactive); for `CCc1cc(CNC(=O)CC2C(=O)NCCN2Cc2ccccc2C(F)(F)F)on1` (stereo unspecified): -1.48% (inactive); for `O=C(NC(=S)N1CCCCC1c1cccnc1)c1ccccc1` (stereo unspecified): 11.6% (inactive). As for `Cc1ccccc1CN(c1ccc(C(=O)NCC2CCCO2)cc1)S(C)(=O)=O` (stereo unspecified), the max response was -5.23% (inactive). On to `COc1ccc(NCCc2ccccn2)cc1`, for which the max response was 30.6% (active).

As for `c1ccc(-c2cn3cccnc3n2)cc1`, the max response was 15.7% (active).

Take `Cc1ccnc(NC(=O)c2ccco2)n1`: the max response is 10.2% (inactive). Take `Cn1c(Cn2nnc3ccccc32)nnc1SCC(=O)c1ccccc1F`: the max response is 1.74% (inactive). As to `CCC(C)NC(=O)c1ccc(N2CCC3(CC2)OCCO3)c([N+](=O)[O-])c1` (stereo unspecified), the max response is 20% (active). The same measure for `COC(=O)c1ccc(S(=O)(=O)NCc2ccccc2)n1C`: -1.21% (inactive); for `COC(=O)CSc1nnc(-c2cccnc2)o1`: 12.2% (inactive); for `COc1ccc(C2Nc3ccccc3C(=O)N2Cc2ccccc2)cc1Cn1nnc2ccccc21` (stereo unspecified): -1.8% (inactive).

As to `COc1ccc(CN2CCn3ncc(C(=O)Nc4ccc(Cl)cc4Cl)c3C2=O)cc1`, the max response was -1.27% (inactive). In the case of `CCc1ccc(N2CC(C(=O)Nc3ccc(S(=O)(=O)Nc4nccs4)cc3)CC2=O)cc1` (stereo unspecified), the max response is -3.18% (inactive). As to `COc1cccc(C(=O)N2CCC(n3nccc3NC(=O)C3CCOC3)CC2)c1` (stereo unspecified), the max response is 2.44% (inactive). `CCOC(=O)c1cc(=O)c2ccc(OCc3ccccc3)cc2o1`: the max response was -0.548% (inactive). The same measure for `CCCCN(CCCC)CC(O)Cn1c2ccccc2c(=O)c2ccccc21` (stereo unspecified): 1.42% (inactive); for `Cc1cc2oc(=O)cc(-c3ccccc3)c2c(C)c1/C=C/c1ccc(F)cc1`: 11.8% (inactive). In the case of `Cc1ccc(C(=O)N/C(=C/c2cccnc2)C(=O)O)cc1`, the max response was -0.563% (inactive). The same measure for `CCC(Oc1ccccc1C)C(=O)Nc1ccc(S(=O)(=O)Nc2cc(C)on2)cc1` (stereo unspecified): -7.98% (inactive). Then `O=C(O)c1ccc(/C=C2/SC(=S)N(c3cccc(C(F)(F)F)c3)C2=O)cc1`, with -7.16% (inactive); and `CCN(CC)c1ccc2c(Nc3ccccc3)c(C=O)c(=O)oc2c1`, with 17.7% (active). Turning to `CC1CCN(S(=O)(=O)c2ccc3c(ccn3CC(=O)O)c2)CC1`, the max response was -6.07% (inactive). Turning to `Cc1c2cnn(CC(=O)NCc3ccccn3)c(=O)c2c(C)n1Cc1ccc(Cl)cc1`, the max response is -3.5% (inactive). For the compound `COc1cccc(C(=O)c2sc3nc(-c4ccccc4)cc(C(F)(F)F)c3c2N)c1`, the max response is 10.5% (inactive). On to `COc1ccc(C)cc1-n1nnnc1SCc1nc2ccccc2c(=O)[nH]1`, for which the max response was 10.3% (inactive). `CCOC(=O)C1(CCOc2ccccc2)CCN(Cc2ccc(C#CCCO)cc2)CC1`: the max response was -3.24% (inactive). In the case of `COc1ccccc1CNC(=O)[C@@H]1CCCN1C(=O)[C@@H]1Cc2ccccc2CN1C(=O)OC(C)(C)C`, the max response is 8.54% (inactive). The same measure for `COc1ccccc1C(=O)NC(=S)NC12CC3CC(CC(C3)C1)C2`: 13.4% (inactive); for `O=C(Cc1ccc(S(=O)(=O)N2CCCC2)s1)NC1CCCCCC1`: 0.894% (inactive).

Turning to `O=C1c2ccccc2C(=O)c2c1cccc2N1CCN(CCO)CC1`, the max response was 28.2% (active). As to `CC(C)CCNC(=O)C(C)N(C(=O)Cn1nnc(-c2ccc(F)cc2)n1)C1CCCC1` (stereo unspecified), the max response was -1.9% (inactive). On to `CCOC(=O)c1[nH]c2ccc(OC)cc2c1NC(=O)CCN1CCN(Cc2ccccc2)CC1`, for which the max response is 2.39% (inactive). On to `Cn1nc(-c2ccccc2)c(CSc2cccc(Cl)c2)c1Cl`, for which the max response was -2.67% (inactive). As for `COc1ccc(Cl)cc1NC(=O)[C@@H]1CCCN1C(=O)c1cccs1`, the max response is 4.64% (inactive).
